In PubChem BioAssay AID2184 (The Scripps Research Institute Molecular Screening Center, 2009):
The list shows a part of the results. Values without a mark were called inactive. The source made the active and inactive calls. No stated cut-off is given here; in the data, active means inhibition above about 0.66%; inactive means the rest.

biological target: Beta-lactamase TEM (Escherichia coli) (UniProt P62593); assay: TEM-1 inhibition (serine beta-lactamase), epi-absorbance biochemical counter-screen, VIM-2/IMP-1 inhibitor project (AID 2184); conditions: TEM-1 beta-lactamase, nitrocefin absorbance inhibition; at 5.6 µM; stronger effect = higher value
Sequence (P62593 whole entry, looked up): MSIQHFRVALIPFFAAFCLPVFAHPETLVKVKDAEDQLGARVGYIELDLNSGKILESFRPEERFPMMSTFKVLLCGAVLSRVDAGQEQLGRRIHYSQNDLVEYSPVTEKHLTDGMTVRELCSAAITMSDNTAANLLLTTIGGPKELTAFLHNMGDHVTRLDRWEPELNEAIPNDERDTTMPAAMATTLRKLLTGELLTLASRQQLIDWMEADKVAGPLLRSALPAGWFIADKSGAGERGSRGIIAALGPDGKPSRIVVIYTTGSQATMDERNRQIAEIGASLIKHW

Question: How did the inhibition turn out when `Cc1nn(C)cc1N1C(=O)c2cccc3c(N)ccc(c23)C1=O` was run?
Answer: 43.9% (active)

Question: For `c1ccc(-c2nccc(-c3ccc(-n4cnc5ccccc54)cc3)n2)nc1`, which inhibition is on record?
Answer: -3.39%

Question: For `CCC(=C/c1sc2ccc3ccccc3c2[n+]1C)/C=C1\Sc2ccc3ccccc3c2N1C`, which inhibition is on record?
Answer: -0.12%

Question: For `CN1C(=O)c2cccc3c(N)ccc(c23)C1=O`, which inhibition is on record?
Answer: 49.7% (active)

Question: For `Nc1c(C(=O)c2cccs2)sc2nsc(SCCN3CCCCC3)c12`, which inhibition is on record?
Answer: 23.4% (active)

Question: Which inhibition does the source give for `NC(=O)c1ccc(NC(=O)COC(=O)c2c3c(nc4ccccc24)/C(=C\c2ccc4c(c2)OCO4)CCC3)cc1` here?
Answer: -4.26%

Question: For `COc1cc(/C=C2/SC(=S)N(Cc3ccccc3)C2=O)cc(OC)c1O`, which inhibition is on record?
Answer: 12.7% (active)

Question: Which inhibition does the source give for `Cc1cc2nc3c(=O)n(Cc4ccccc4)c(=O)[nH]c3nc2cc1N` here?
Answer: 30.2% (active)

Question: With `C/C(=N\Nc1ccc(S(N)(=O)=O)cc1[N+](=O)[O-])c1cccs1` as the compound, how does the inhibition read?
Answer: 1.6% (active)

Question: For `Oc1ccc2ccc3cccc[n+]3c2c1`, which inhibition is on record?
Answer: 25.5% (active)

Question: Which inhibition does the source give for `NS(=O)(=O)c1ccc(NC(=O)COC(=O)c2c3c(nc4ccccc24)/C(=C\c2ccc4c(c2)OCO4)CCC3)cc1` here?
Answer: -4.87%
